Only a selection was taken, and hits are over-represented in it overall.
KDM5B inh: blocks human KDM5B histone demethylase activity; Q9UGL1; KDM5B demethylase, FDH-coupled NADH fluorescence (FDH is formaldehyde dehydrogenase); Potency, µM (titrated, usually from 57.7 µM), actives largely listed as inhibitors; 2.6% of 220,000 active; AID 1347165; active = well fitted inhibition curve with a large enough effect; note: 0% is about no effect; nearly all actives have a fitted effect of over 70% in size
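Inhibition is measured as reduced NADH fluorescence generation from FDH coupling to formaldehyde release. Truncated KDM5BΔAP at 200 nM final acts on H3K4me3 peptide (12.5 µM in substrate mix) in pH 7.5 HEPES buffer with Tween-20, 30 min, room temperature.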
The depositor's hits bear a star; i = inactive; [ ] = dose if it differs, or a comment. Potency is the fitted concentration of half-maximal effect.

SMILES | KDM5B inh
CCC(C)(C)NC(=O)CCCSc1nc2ccccc2[nH]1 | i
O=C(O)Cn1ccc2cc(OCC3CCN(C(=O)C4CCCC4)CC3)cnc21 | 35µM*
Cc1ccc(N2C(=O)CS(=O)(=O)C23C(=O)Nc2ccccc23)cc1C (stereo not given) | i
Cc1nnc2ccc(-c3cccc(NC(=O)c4ccco4)c3)nn12 | i
COc1cccc(C(=O)Oc2ccc3c(=O)c(-c4ccccc4OC)c(C)oc3c2)c1 | i
CC(=O)NC1(C)CCN(Cc2ccc(Nc3ccc(N4CCOCC4)c(F)c3)cc2)C1 (stereo not given) | i
CCC1(N2CCN(S(=O)(=O)c3ccc(C(F)(F)F)cc3)CC2)CCN(C(=O)NC)C1 (stereo not given) | i
COc1ccc(-c2ccc3nc(-c4cc5c(cc4Br)OCO5)oc3c2)c(OC)c1OC | i
COc1ccc(C(=O)N2CCC3(CC2)C(=O)Nc2ccccc23)cc1 | i
CCc1noc(-c2ccn3c(CNC(=O)Cc4cccc(OC)c4)nnc3c2)n1 | 22µM*
O=C(Nc1ccc(F)c(Cl)c1)c1cc2n(n1)CC(c1ccc3c(c1)OCO3)OC2 (stereo not given) | 32µM*
Cc1noc(C)c1CN1C(=O)c2ccc([N+](=O)[O-])cc2C1=O | i
O=C1CCC(c2ccccc2)(c2ccccc2)CC1 | i
O=[N+]([O-])c1ccc(Oc2cccc3cccnc23)cc1 | i
CC(C)C[C@@H](NC(=O)[C@@]1(O)C[C@@H](O)[C@H](O)[C@@H](NC(=O)CS(=O)(=O)c2ccccc2)C1)C(N)=O | i
O=C(CSc1nccn1Cc1ccc(Cl)cc1)Nc1ccc2c(c1)OCCO2 | i
O=C(NCc1nnc2cc(-c3nc(C4CC4)no3)ccn12)C1CCCCC1 | 28µM*
O=C(NCc1ccc(Cl)cc1)c1cnn2ncccc12 | 35µM*
CC(C)C(=O)Nc1ccc(C2(C(=O)N3CCCC3)CCCCC2)cc1 | i
COCC(=O)N(c1ccc(Br)cc1)C1C=CS(=O)(=O)C1 (stereo not given) | i
NS(=O)(=O)c1ccc(NC(=O)c2cc(-c3cccc4ccccc34)n[nH]2)cc1 | i
O=C(NCc1ccco1)N1CCc2nc3cc(-c4ccccc4Cl)[nH]n3c(=O)c2C1 | 14µM*
CCOc1ccc(CNC(=O)c2ccc3nc(Cc4ccccc4F)oc3c2)cc1OC | i
COC(=O)c1[nH]nc(-c2ccccc2)c1-c1ccccc1 | i
c1ccc(-c2ccc3ncc(Nc4ccc5c(c4)OCCO5)n3n2)cc1 | i
SMILES | KDM5B inh
CCCn1c(C)cnc1CCNC(=O)c1ccc(OC)nc1 | i
COc1ccc(C(=O)Nc2ccc(-c3noc([C@@H]4CCCN4CCCc4ccccc4)n3)cn2)cc1 | 25µM*
COC(=O)c1nc(NC(=O)c2cccc(Br)c2)n[nH]1 | i
Cc1ccc(-c2ccnc3cc(C)nn23)cc1 | i
Cc1ccsc1C(=O)NCC1Cn2cccc2C(=O)N1CC(C)C (stereo not given) | i
C=CCN(Cc1nc(-c2ccccc2)no1)C(=O)c1cccc(OC)c1OC | i
CCC(=O)N1CC(C(=O)N2CCN(c3ccccn3)CC2)C2(CCOCC2)C1 (stereo not given) | 32µM*
O=C(c1c2c(nc3ccccc13)CCCC2)N1CCCC(c2nc(C3CCOCC3)no2)C1 (stereo not given) | i
C#CCNC(=O)c1nc(-c2cccc(C(F)(F)F)c2)c2ccccn12 | i
COc1ccc(OCC(=O)Nc2cc(-c3ccccc3F)nn2-c2ccccc2)cc1 | i
CCN(CC)c1ccc(C(=O)NCc2nnc3ccc(-c4ccc(OC)cc4)nn23)cc1 | i
O=C(c1ccccc1)N1CCC2(CC1)C(=O)Nc1ccccc12 | i
CCOCCn1nc(C)cc1C(=O)N1CC[C@@](O)(COC)C(C)(C)C1 | i
O=C(NCCc1ccc(Cl)cc1)c1nc(-c2cccc(F)c2)n2c1CCCCC2 | i
COCC(=O)NC1CCC12CCN(S(=O)(=O)Cc1ccccc1)CC2 (stereo not given) | i
CN1CCC(Oc2ccc(C(=O)NCCc3ccccn3)cn2)CC1 | i
O=C([C@@H]1C[C@H](Oc2ccccc2)CN1C(=O)Cn1c(=O)oc2ccccc21)N1CCCC1 | i
O=C(NCc1ccc(F)cc1)c1nc(-c2ccsc2)c2ccccn12 | 25µM*
CCCCCCCNC(=O)Cc1cccs1 | i
CC1=C[C@@H](CNC(=O)C2CCCCC2)[C@H](C(C)C)C[C@H]1CC(=O)N1CCN(c2ccccn2)CC1 | 35µM*
O=C(NC1CC1)C(NCc1ccccc1)c1ccc(F)cc1 (stereo not given) | i
Cc1ccccc1NC(=O)CSc1nc(-c2ccc(F)cc2)c2cccc(C)c2n1 | i
CC(NC(=O)c1cccs1)C(=O)NCc1cccnc1 (stereo not given) | i
O=C(N1CCN(c2ncccn2)CC1)C1(c2ccc(Cl)cc2)CCOCC1 | i
CN(Cc1ccc2c(c1)CCO2)C1CCc2nn(C)c(=O)n2CC1 (stereo not given) | i
COC[C@@H]1[C@H](NC(=O)CN2CCN(c3cccc(C)c3)CC2)[C@@H]2CCO[C@H]12 | i
CCOc1ccc(CC(=O)N[C@@H]2CN(c3ccncn3)C[C@H]2CN(C)C)cc1 | i
COc1ccccc1CN[C@H]1CC(C)(C)[C@@H]2C[C@@](C)(O)CC[C@]12CCC(=O)NC1CC1 | i

Bioassay records deposited in PubChem BioAssay by National Center for Advancing Translational Sciences (NCATS).
